The text below walks through data of PubChem BioAssay (EPA / NIEHS).

Inconclusive results are not listed. Activity calls are given as the source filed them. Rule for the calls, unless noted: active = hit-call score of the fitted dose curve at least 0.9, where 1 is the maximum; inactive = score below 0.9.

Assay [1] can be described thus: ACEA_ER_80hr: ACEA Biosciences xCELLigence Real-Time Cell Analysis on Estrogen Receptor Agonism for Proliferation (AID 2282667; active = hit-call score of the fitted dose curve at least 0.9, where 1 is the maximum). To be noted: T47D proliferation, impedance (xCELLigence), 80 h. The method in brief: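 Cell-growth kinetics were measured by impedance in T47D cells treated continuously with compound (top 100 uM final, 1:4 steps, 8 points). Activity at 80 h was scored as signal gain over the DMSO baseline.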

Assay [2] in a line: APR_HepG2_CellCycleArrest_24hr: Apredica 24-hour HepG2 Assay for Cell Cycle Arrest (AID 2282905).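 Note: cell cycle arrest scored as ratio of 2N to 4N nuclear DNA content.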 To be noted: imaging, actives raise or lower the signal. The method in brief:
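Compounds at 0.39–200 uM (0.5% DMSO) for 24 h, then fixed and Hoechst 33342 stained. Cell-cycle analysis of nuclear DNA content by high-content imaging, fitted bidirectionally versus DMSO.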

Assay [3] in a line: APR_HepG2_NuclearSize_24hr: Apredica 24-hour HepG2 Assay for Nuclear Size (AID 2282907). The note with it: high-content imaging, actives raise or lower the signal. The method in brief: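 HepG2 cells exposed 24 h to compounds at 0.39–200 uM (0.5% DMSO), fixed, Hoechst 33342 stained and imaged at 20x; nuclear diameter measured by automated image analysis, fitted bidirectionally against DMSO controls.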

Assay [4] in a line: APR_HepG2_CellLoss_24hr: Apredica 24-hour HepG2 Assay for Cell Loss (AID 2282908).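 For AC50: fit in both directions so a hit may be cell loss or gain.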 The note with it: high-content imaging. The method in brief:
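HepG2 cells exposed 24 hr to 0.39–200 uM compound in duplicate at 0.5% v/v final DMSO. Cells fixed in 3.7% formaldehyde and Hoechst 33342-stained. Cell number came from nuclear imaging at 20x. Bidirectional fit versus DMSO.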

Assay [5] in a line: APR_HepG2_MicrotubuleCSK_24hr: Apredica 24-hour HepG2 Assay for Microtubule CSK Stabilty (AID 2282909). To be noted: HepG2 microtubule cytoskeleton imaging, actives raise or lower the signal. The method, boiled down:
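HepG2 cells were treated 24 hr with compound at 0.39–200 uM in duplicate (0.5% DMSO final), then fixed and permeabilized. Alpha-tubulin immunofluorescence was imaged by high-content microscopy, with bidirectional fitting against DMSO and taxol as positive control.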

A short description of assay [6]: APR_HepG2_MitoticArrest_24hr: Apredica 24-hour HepG2 Assay for Mitotic Arrest (AID 2282910). The note with it: high-content imaging, actives raise or lower the signal. The method in brief: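 HepG2 human liver cells were exposed to compounds at 0.39–200 uM (10 concentrations, duplicate) in 0.5% v/v DMSO for 24 hr, then fixed and immunostained for phospho-histone H3 with Hoechst 33342. Mitotic arrest came from HCS fluorescent imaging, fitted bidirectionally against DMSO.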

A short description of assay [7]: APR_HepG2_MitoMembPot_24hr: Apredica 24-hour HepG2 Assay for Mitochondrial Membrane Potential (AID 2282911). To be noted: imaging, actives raise or lower the signal. The method, boiled down: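 Human hepatoma HepG2 cultures received ten compound concentrations up to 200 uM for 24 hr. Membrane-potential dye signal, captured by automated fluorescence microscopy, was scored for gain or loss against DMSO controls.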

Assay [8] is described as follows: APR_HepG2_MitoMass_24hr: Apredica 24-hour HepG2 Assay for Mitochondrial Mass (AID 2282912). The note with it: high-content imaging, actives raise or lower the signal. The method, boiled down:
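HepG2 cells exposed 24 hr to 0.39–200 uM compound, 0.5% v/v DMSO, in duplicate. Stained before fixation with 250 nM MitoTracker Red CMXRos for 30 min, then imaged at 20x with Hoechst nuclei. Fitted in both directions against DMSO.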

Assay [9] is described as follows: APR_HepG2_CellCycleArrest_72hr: Apredica 72-hour HepG2 Assay for Cell Cycle Arrest (AID 2282914). The note with it: high-content imaging, actives raise or lower the signal. The method, boiled down:
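Cell cycle arrest in HepG2 was scored from nuclear DNA content after 72 hr compound treatment (0.39–200 uM). Activity, either gain or loss, was fitted against the DMSO baseline.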

Assay [10] is described as follows: APR_HepG2_p53Act_24hr: Apredica 24-hour HepG2 Assay for p53 Activation (AID 2282913).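 Note: p53 protein immunofluorescence averaged per cell in HepG2 with Hoechst nuclei.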 To be noted: high-content imaging, actives raise or lower the signal. The method, boiled down:
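Automated fluorescence imaging quantifies p53 immunostaining in HepG2 cells after a 24 hr exposure (0.39–200 uM, duplicate, 0.5% DMSO). Nuclei are located by Hoechst 33342 staining.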

Usually AC50 stands for the concentration giving half of the maximal activity seen. On to `COc1cc2c(c(OC)c1OC)-c1ccc(OC)c(=O)cc1[C@@H](NC(C)=O)CC2`, for which the compound was classed as inactive in [1], in assay [3], in [5], in assay [7] and in assay [8]. The AC50 is 0.0391 µM (active) in assay [2], 0.0447 µM (active) in assay [4], 0.0382 µM (active) in assay [6] and 0.0732 µM (active) in assay [9].
Turning to `CCCCOC(=O)c1ccccc1`, the outcome in [1], in assay [2], in assay [3], in assay [4], in [5] and in [6] was inactive. Also, the compound was called inactive in assay [7], in assay [8], in assay [10] and in assay [9].
For `FC(F)=C(F)C(F)(F)C(F)(F)C(F)(F)C(F)(F)C(F)(F)C(F)(F)F`, the compound was called inactive in assay [1].
Same read-out and setting: the result for `O=C(O)CO` reads “inactive”.
On to `OC(Cn1cncn1)(Cn1cncn1)c1ccc(F)cc1F`, for which the call in assay [1], in assay [2], in assay [3], in [4], in [5] and in assay [6] was inactive. Besides, the result in assay [7], in assay [8], in assay [10] and in assay [9] was inactive.
On to `C[C@]12C=CC(=O)C=C1CC[C@H]1[C@@H]3C[C@@H](O)[C@](O)(C(=O)CO)[C@@]3(C)C[C@H](O)[C@@]12F`, for which, in assay [1], the AC50 was 10.9 µM (active). The outcome in [2], in assay [3], in assay [4], in assay [5], in assay [6] and in assay [7] was inactive. Besides, the call in assay [8], in assay [10] and in assay [9] was inactive.
`C=CN1CCCC1=O`: the compound was classed as inactive in assay [1], in [2], in [3], in assay [4], in assay [5] and in assay [6]. The compound was called inactive in assay [7], in assay [8], in assay [10] and in assay [9].
Take `CCc1ccc(O)c(C(C)(C)C)c1`: the compound was called inactive in assay [1], in [3], in assay [10] and in [9]. Also, the AC50 was 98.1 µM (active) in assay [2]; 83.8 µM (active) in [4]; 80.7 µM (active) in [5]; 101 µM (active) in assay [6]; 86.2 µM (active) in [7]; 105 µM (active) in [8].
`O=C(O)c1cccc(C(=O)O)c1`: the compound was classed as inactive in [1], in assay [2], in [3], in assay [4], in assay [5] and in [6]. Further, the result in assay [7], in assay [8] and in [9] was inactive.
For the compound `CCOc1ccc2[nH]cc(C(=O)NCc3ccccc3)c(=O)c2n1`, the AC50 in assay [1] was 69 µM (active); in assay [6], 104 µM (active). Moreover, the compound was called inactive in assay [2], in assay [3], in assay [4], in assay [5], in assay [7] and in assay [8]. Also, the result in [9] was inactive.
Take `S=P(N1CC1)(N1CC1)N1CC1`: in [1], the result was inactive.
`CC[C@H](C)C(=O)O[C@H]1C[C@H](O)C=C2C=C[C@H](C)[C@H](CC[C@@H](O)C[C@@H](O)CC(=O)O)[C@H]21`: the call in assay [1], in assay [2], in assay [3], in [4], in assay [5] and in assay [6] was inactive. Besides, the compound was classed as inactive in [7], in assay [8] and in assay [9].
Regarding `OC(CCl)CCl`, the result in assay [1], in assay [2], in assay [3], in [4], in assay [5] and in assay [6] was inactive. Besides, the outcome in [7], in assay [8], in assay [10] and in assay [9] was inactive.
As to `CC(C)CCCCCCOC(=O)C1CCCCC1C(=O)OCCCCCCC(C)C` (stereo not drawn), the compound was called inactive in assay [1], in assay [2], in assay [3], in [4], in assay [5] and in [6]. In addition, the compound was classed as inactive in [7], in assay [8] and in assay [9].
Consider `Cn1c(=O)c2[nH]cnc2n(C)c1=O`, for which the compound was classed as inactive in assay [1], in [2], in [3], in assay [4], in assay [5] and in assay [6]. Also, the call in assay [7], in [8], in [10] and in assay [9] was inactive.
On to `OCCNCCO`, for which the compound was classed as inactive in assay [1], in assay [2], in assay [3], in assay [4], in assay [5] and in assay [6]. Further, the compound was classed as inactive in assay [7], in [8] and in [9].
As for `O=C(NO)C1(NS(=O)(=O)c2ccc(Oc3ccc(F)cc3)cc2)CCOCC1`, the result in [1], in assay [2], in assay [3], in [4], in assay [5] and in [6] was inactive. Further, the outcome in [7], in assay [8] and in assay [9] was inactive.
Turning to `CCCCCCCCCCCCCCO`, the result in assay [1], in assay [3] and in assay [7] was inactive. Further, the AC50 in assay [2] was 162 µM (active); in [4], 98.1 µM (active); in [5], 107 µM (active); in assay [6] it was 99.3 µM (active); in assay [8] it was 106 µM (active); in [10], 95.8 µM (active). In [9], the AC50 is 100 µM (active).
Take `OCc1c[nH]c2ccccc12`: the compound was classed as inactive in assay [1].
Same read-out and setting: the value for `FC(F)(F)C(F)(F)C(F)(F)C(F)(F)C(F)(F)C(F)(F)I` was “inactive”.
As to `CCn1nc(C)c2c1C(=O)NCC(c1ccc(O)cc1)=N2`, the call in assay [1], in [2], in [3], in [4], in [5] and in [6] was inactive. Moreover, the result in [7], in assay [8], in [10] and in [9] was inactive.
